Screen size: about 300,000 compounds; about 5,200 (1.7%) were called active. The full list was thinned out, with actives kept by preference. Values without a mark were called inactive.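 The calls were made as follows: active = mean replicate activation of at least 50% with a set share of replicates each reaching 50%; inconclusive = only one of those two conditions met; inactive = mean below 50% and too few replicates reaching it.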
Assay: HSF-1 response element luciferase induction – NIH3T3-HGL cells, MG132 stress, luminescence, single point, primary screen (AID 504408);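 also: 0% = median of the neutral control wells and 100% = twice that signal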
Details: NIH3T3-HGL HSF-1 luciferase reporter, MG132, 8 h; at 9 µM; active compounds read high; 100% = twice DMSO control signal

In order of falling activation:
1. CC(C)C(=O)OCC(=O)Nc1ccc2c(c1)CCC2  41.4%
2. CCOC(=O)c1c(C)nc2c(c1C)c(=O)oc1ccccc12  36.6%
3. CC(=NCc1ccc2c(c1)OCO2)C1=C(O)c2ccccc2C1=O  33.7%
4. S=c1[nH]c(-c2cccs2)cn1-c1ccccc1  33.3%
5. NC(=O)C1CCN(C(=O)c2cn(-c3ccccc3)nc2-c2cccnc2)CC1  32.4%
6. COC(=O)c1sc(NC(=O)c2csc3c2CCCC3)nc1C  30.2%
7. COc1ccccc1NC(=O)Nc1nc(CC(=O)Nc2ccccc2F)cs1  23.4%
8. Fc1ccc(CSc2nnc(-c3cc4c(s3)-c3ccccc3CC4)o2)cc1  21.9%
9. Cc1ccc(NC(=S)NCCc2ccc(Cl)cc2)c(C)c1  21.9%
10. Cc1ccc(C2(C)NC(=O)N(CC(=O)Nc3ccccc3C(=O)N3CCCCC3)C2=O)cc1 (stereo unspecified)  20.7%
11. COc1ccc(NC(=O)CN(C)C(=O)c2cc(-c3ccc(C)o3)nc3ccccc23)cc1  19.7%
12. O=C(NCCN1CCOCC1)c1ccc2c(c1)N(Cc1ccc(Cl)cc1)CCS2  16.5%
13. O=C(c1cc(-c2ccco2)nc2ccccc12)N(Cc1nnc(-c2ccc(Cl)cc2)o1)C1CC1  16.1%
14. Cc1cccc([C@@H]2[C@@H]3C(=O)N(Cc4ccccc4)C(=O)[C@@H]3[C@]3(Cc4ccc(Cl)cc4)C(=O)N(c4cccc(Cl)c4)C(=O)N23)c1  13.8%
15. COc1cccc(N(CC(=O)Nc2cccc(N(C)S(C)(=O)=O)c2)S(C)(=O)=O)c1  12.3%
16. Cc1ccc(-c2cc(C(=O)NC3CCN(Cc4ccccc4)CC3)c3ccccc3n2)cc1  11.6%
17. O=C(CCC(=O)c1cccs1)Nc1nc2ccccc2s1  10.8%
18. Cc1cc(NC(=O)C(C)SCC(=O)Nc2ccccc2N2CCCCC2)no1 (stereo unspecified)  10.3%
19. CCOC(=O)N1CCN(C(=O)c2ccc3c(c2)N(Cc2ccc(C)cc2)CCS3)CC1  9.82%
20. CC(OC(=O)C1CC(=O)N(Cc2ccccc2)C1)C(=O)Nc1ccccc1[N+](=O)[O-] (stereo unspecified)  8.17%
21. Cc1ccc2nc(SCC(=O)NC3CCCC3)[nH]c2c1  7.63%
22. O=C(NC1CCCC1)c1ccc(Br)s1  7.08%
23. O=C(Nc1ccccc1N1CCOCC1)c1csc2c1CCCC2  6.54%
24. CCCCC(=O)Nc1cc(C)c2c(=O)oc3ccccc3c2n1  6.46%
25. COc1ccc(N2CCN(C(=O)CCNC(=O)c3ccc(Br)cc3)CC2)cc1  6.12%
26. COc1ccc(S(=O)(=O)N2CCCC2CNC(=O)C(=O)NC2CC2)cc1 (stereo unspecified)  5.75%
27. Cc1ccc(NC(=S)NCc2ccccc2Cl)c(C)c1  5.6%
28. O=S(=O)(Nc1cccc(-c2ccc(N3CCOCC3)nn2)c1)c1ccc(Cl)c(Cl)c1  5.14%
29. O=C(c1ccncc1)N1CCN(S(=O)(=O)c2cc(C(F)(F)F)cc(C(F)(F)F)c2)CC1  4.51%
30. CCc1nnc(NC(=O)/C=C/c2ccc(C)o2)s1  3.89%
31. COc1ccc(C(=O)OCC(=O)c2ccc(Cl)s2)c(OC)c1OC  3.84%
32. COc1ccc(-n2c(-c3ccc(OC)c(OC)c3)n[nH]c2=S)cc1  3.03%
33. Cc1ccc(/C=C/C(=O)Nc2cc(S(=O)(=O)N3CCCCCC3)ccc2OCC(F)(F)F)o1  2.76%
34. COCCN(C(=O)COC(=O)Cc1cccc(OC)c1)c1c(N)n(Cc2ccccc2)c(=O)[nH]c1=O  2.54%
35. COc1ccc(Cl)cc1NC(=O)CNc1ccccc1F  2.49%
36. CC1CCCCC1NC(=O)c1cc(=O)[nH]c2ccccc12 (stereo unspecified)  1.85%
37. COc1ccc(/C(C)=N/NC(=O)CCC(=O)Nc2ccc(Cl)cc2Cl)c(OC)c1  1.67%
38. CCCn1c(SCC(N)=O)nnc1C(C)C  1.36%
39. COc1ccc(S(=O)(=O)N2CCCCC2)cc1NC(=O)C1CC(=O)N(c2ccc3c(c2)OCCO3)C1 (stereo unspecified)  1.34%
40. O=C(O)c1cccc(S(=O)(=O)Nc2ccc(O)cc2Sc2nc3ccccc3s2)c1  1.08%
41. CC(=O)c1c(C)[nH]c(C(=O)N2CCN(S(=O)(=O)c3ccc(F)c(F)c3)CC2)c1C  0.878%
42. CCc1cccc(C)c1NS(=O)(=O)c1cc(Br)cnc1N  0.695%
43. Cc1ccc(C(=O)CN2C(=O)NC3(CCc4ccccc43)C2=O)c(C)c1 (stereo unspecified)  0.629%
44. CCN1CCN(C(=O)N(Cc2ccc(Cl)cc2)S(=O)(=O)c2ccc(C)cc2)CC1  0.289%
45. Cc1ccc(N(CC(=O)Nc2cccc(N(C)S(C)(=O)=O)c2)S(C)(=O)=O)cc1  0.04%
46. CCN(CC(=O)Nc1c(F)cccc1F)C(=O)c1ccc(-c2ccccc2)cc1  0.0275%
47. COc1ccccc1C(=O)NC(=O)COC(=O)c1ccco1  -0.902%
48. Cc1cccc(C(=O)OC(C)C(=O)NC2CCCc3ccccc32)c1O (stereo unspecified)  -1.67%
49. CCn1c(SCC(=O)Nc2ccc3c(c2)OCCO3)nnc1C(C)C  -3.33%
50. Cc1cc(=O)oc2cc(NC(=O)C(C)Oc3ccccc3)ccc12 (stereo unspecified)  -3.4%
51. O=[N+]([O-])c1ncc(Br)cc1Nc1ccccc1  -4.85%
52. CCOc1ccc(S(=O)(=O)N2CCN(C(=S)NCC3CCCO3)CC2)cc1 (stereo unspecified)  -5.36%
53. Cc1ccc(SCCC(=O)Nc2cc(C)on2)cc1  -5.42%
54. CCCCn1c(N)c(N(CCOC)C(=O)c2cccc(OCc3ccccc3)c2)c(=O)[nH]c1=O  -6.35%
55. CN(CC(=O)NNC(=O)CNC(=O)c1ccccc1Cl)S(=O)(=O)c1ccc(Cl)cc1  -6.99%
56. O=C(CSc1nnc(-c2ccccc2O)o1)NC1CCCCC1  -7.41%
57. CC(=O)Nc1ccc(-c2csc(NC(=O)Nc3ccccc3)n2)cc1  -8.14%
58. CCN(CC(=O)Nc1cc(Cl)ccc1C)C(=O)CN1C(=O)NC2(CCCC2)C1=O  -8.94%
59. Cc1ccccc1NC(=O)c1ccccc1NS(=O)(=O)c1cccc2cccnc12  -9.95%
60. CC(=O)Nc1ccc(NC(=O)CSC2=NS(=O)(=O)c3ccccc3N2)cc1  -10.3%
61. CCCNC(=O)CCn1cc(-c2ccc(OC)cc2)nc1CCN  -10.4%
62. Cc1ccc(S(=O)(=O)N2CCC(C(=O)OCC(=O)N(C)c3ccccc3)CC2)cc1C  -10.4%
63. COc1cc(NS(=O)(=O)c2ccc3ccccc3c2)c2ncccc2c1  -10.7%
64. Cc1ccc(C)c(OCCC(=O)OCC(=O)c2ccc3c(c2)NC(=O)CO3)c1  -12.3%
65. CC(C)N(Cc1nnc(-c2ccc(Cl)cc2)o1)C(=O)C1=COCCO1  -12.7%
66. O=C(COc1ccccc1F)Nc1nc(-c2ccccn2)cs1  -13.1%
67. CCOc1ccccc1Nc1ccc2nonc2c1[N+](=O)[O-]  -13.1%
68. CC1(c2ccccc2)NC(=O)N(CC(=O)Nc2cc(Cl)ccc2N2CCOCC2)C1=O (stereo unspecified)  -13.3%
69. CC[C@@]12C(=O)N(c3ccccc3)C(=O)N1[C@H](c1ccc(Br)cc1)[C@@H]1C(=O)N(C(C)(C)C)C(=O)[C@@H]12  -15%
70. CC(=O)Nc1ccc(NC(=O)C(C)OC(=O)C2CC(=O)N(CCc3ccccc3)C2)cc1 (stereo unspecified)  -21.8%
71. CC(=NCc1ccco1)c1c(C(F)(F)F)[nH]n(-c2nc3ccccc3s2)c1=O  -45.7%
72. Cn1cccc1C(=O)OCC(=O)c1ccc(Br)s1  -97.9%

In the case of `Oc1ccccc1CNc1ncc(Br)cc1Br`, the activation was 114% (active).
In the case of `O=C(NCCc1ccccc1)c1ccc2c(c1)N(Cc1ccccc1)CCS2`, the activation was 82.5% (active).
In the case of `Cc1ccc(NC(=O)c2csc3c2CCCC3)cc1`, the activation was 59.9% (active).
For `CN(c1cccc(NC(=O)Nc2ccc(Cl)cc2)c1)S(C)(=O)=O`, the activation was 115% (active).
For `Cc1ccc2nc(-c3ccc(SCC(=O)Nc4cc(C)on4)nc3)[nH]c2c1`, the activation was 55.5% (active).
With `COc1ccc(-c2cn(-c3ccc(OC)cc3)c(=S)[nH]2)cc1` the activation was 56.7% (active).
With `Cc1ccccc1-n1nnc2c(=O)oc3ccccc3c21` the activation was 105% (active).
With `CCSc1nnc(-c2cc3c(s2)-c2ccccc2CC3)o1` the activation was 51.8% (active).
With `CCCCC(=O)N/N=C(\C)CC(=O)Nc1cc(Cl)ccc1OC` the activation was 72.1% (active).
In the case of `O=C(Nc1ccc2c(c1)CCC2)c1ccc(Br)s1`, the activation was 71% (active).
For `CC(=NCc1ccco1)C1=C(O)c2ccccc2C1=O`, the activation was 106% (active).
In the case of `CC1=C(/C=C/C(C)=C/C=C/C(C)=C/C=C/C=C(C)/C=C/C=C(C)/C=C/C2=C(C)CCCC2(C)C)C(C)(C)CCC1`, the activation was 54.5% (active).
For `Cc1ccc(NC(=O)CN2C(=O)NC(C)(c3ccc(Cl)cc3)C2=O)c(Br)c1` (stereo unspecified), the activation was 78.5% (active).
For `Cc1ccc(NC(=S)Nc2ncccc2C)c(C)c1`, the activation was 56.7% (active).
In the case of `O=C(Nc1ccccc1)Nc1nc2ccccc2s1`, the activation was 61.1% (active).
In the case of `O=[N+]([O-])c1ccccc1S(=O)(=O)Nc1cccc2cccnc12`, the activation was 144% (active).
For `O=[N+]([O-])c1c(NCCO)cc(Sc2nc3ccccc3s2)c2nonc12`, the activation was 229% (active).
With `CCCn1c(SCC(=O)c2ccc3c(c2)OCCO3)nnc1C(C)C` the activation was 62.4% (active).
In the case of `Cc1ccc(/C=C/C(=O)Nc2ccc([N+](=O)[O-])c(NC(=O)/C=C/c3ccc(C)o3)c2)o1`, the activation was 73% (active).

From PubChem BioAssay AID504408 (Broad Institute, 2011)
